Consider eight compounds from PubChem BioAssay (NCI).

Common to all, as to test: NCI-60 one-dose screen, 48 h (100 = growth as untreated, 0 = no growth, -100 = all killed)
One assay concerns SN12C renal. The following applies: 10 µM unless noted.
The subject of another assay is UO-31 renal. The following applies: 10 µM unless noted.
The next assay concerns TK-10 renal. To be noted: 10 µM unless noted.
The next assay concerns ACHN renal. To be noted: 10 µM unless noted.
In another assay the test system is CAKI-1 renal. The following applies: 10 µM unless noted.
The subject of a further assay is A498 renal. The following applies: 10 µM unless noted.
The next assay deals with CCRF-CEM leukemia. To be noted: 10 µM unless noted.
A further assay has as its system MOLT-4 leukemia. The following applies: 10 µM unless noted.
A further assay has as its system SR leukemia. The following applies: 10 µM unless noted.
For the next assay, the system named is RPMI-8226 leukemia. To be noted: 10 µM unless noted.
A further assay has as its system OVCAR-8 ovarian. The following applies: 10 µM unless noted.
For another assay, the system named is OVCAR-5 ovarian. To be noted: 10 µM unless noted.
The subject of another assay is OVCAR-4 ovarian. To be noted: 10 µM unless noted.
The test system of another assay is SK-OV-3 ovarian. The following applies: 10 µM unless noted.
The test system of another assay is IGROV1 ovarian. The following applies: 10 µM unless noted.
The test system of another assay is OVCAR-3 ovarian. To be noted: 10 µM unless noted.
The subject of the next assay is HS 578T breast. The following applies: 10 µM.
Another assay concerns NCI/ADR-RES ovarian. To be noted: 10 µM unless noted.

About 83,000 compounds went through this panel and 20% of them were active in at least one assay; those are over-represented in the sample as a whole.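 96-well plates, one dose, 48 hours. Percent growth reported; active if below 10.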 A number with no mark means an inactive call. Active and inactive are the calls of the source.

With `Cc1cc(C)c(C#N)c(SCC(=O)c2sc3c(C#N)c(C)cc(C)[n+]3c2[O-])n1`, the growth with SN12C renal was 31.4%; in the assay with UO-31 renal, 45.5%; in the assay on TK-10 renal, 35.3%; in the assay with ACHN renal, 31%; in the assay on CAKI-1 renal, -6.91% (active); with A498 renal, -6.21% (active). Further, the growth in the assay with CCRF-CEM leukemia is 9.64% (active); in the assay on MOLT-4 leukemia it was 2.71% (active); in the assay on SR leukemia, 5.47% (active); with RPMI-8226 leukemia, 43.1%; in the assay on OVCAR-8 ovarian, 20.4%; in the assay on OVCAR-5 ovarian it was 41.6%. The growth with OVCAR-4 ovarian is 66.9%; in the assay with SK-OV-3 ovarian, 14.7%; in the assay with IGROV1 ovarian, 9.29% (active); in the assay on OVCAR-3 ovarian, -15.9% (active); in the assay on HS 578T breast, 21.8%; in the assay on NCI/ADR-RES ovarian it was 12%.

As to `COc1ccc2cc(-c3nc(C)c(C(C)=O)c(-c4ccc(C)cc4)n3)ccc2c1`, the growth is 95.5% in the assay with SN12C renal; 72.9% with UO-31 renal; 93.9% in the assay with TK-10 renal; 98.7% in the assay on ACHN renal; 79.5% with CAKI-1 renal; 83% with A498 renal. In addition, the growth in the assay on CCRF-CEM leukemia was 89.7%; in the assay on MOLT-4 leukemia, 106%; in the assay with SR leukemia, 108%; in the assay on RPMI-8226 leukemia, 86.9%; in the assay with OVCAR-8 ovarian it was 93.4%; in the assay with OVCAR-5 ovarian, 93.1%. Moreover, the growth was 92% in the assay on OVCAR-4 ovarian; 97.5% with SK-OV-3 ovarian; 101% in the assay with IGROV1 ovarian; 94.3% in the assay with OVCAR-3 ovarian; 86% in the assay on HS 578T breast; 92.5% in the assay on NCI/ADR-RES ovarian.

`COc1cc(C2C=C(C)N=C3SC=NN32)cc(OC)c1OC` (configuration not stated): the growth with SN12C renal was 100%; in the assay with UO-31 renal it was 99.5%; with TK-10 renal, 109%; in the assay with ACHN renal, 102%; in the assay with CAKI-1 renal, 99%; in the assay with A498 renal it was 90.9%. In addition, the growth in the assay with CCRF-CEM leukemia is 90.7%; with MOLT-4 leukemia, 97.2%; in the assay on SR leukemia, 102%; in the assay with RPMI-8226 leukemia, 98.9%; with OVCAR-8 ovarian, 92%; with OVCAR-5 ovarian, 91.6%. The growth in the assay on OVCAR-4 ovarian was 103%; in the assay on SK-OV-3 ovarian, 111%; with IGROV1 ovarian, 118%; in the assay with OVCAR-3 ovarian, 116%; in the assay on HS 578T breast, 106%; with NCI/ADR-RES ovarian, 104%.

Consider `O=C(Nc1ccc2[nH]c3ccccc3c2c1)c1ccccc1Cl`, for which the growth with SN12C renal was 61.3%; with UO-31 renal, 65.7%; in the assay with TK-10 renal, 49.7%; with ACHN renal, 70%; in the assay on CAKI-1 renal, 27.2%; with A498 renal, 44.7%. For the same compound, the growth in the assay on CCRF-CEM leukemia is 40.1%; in the assay with MOLT-4 leukemia, 33.4%; in the assay on SR leukemia, 17.6%; in the assay on RPMI-8226 leukemia it was 67.5%; with OVCAR-8 ovarian it was 72.4%; with OVCAR-5 ovarian, 82.4%. For the same compound, the growth in the assay with OVCAR-4 ovarian is 101%; in the assay with SK-OV-3 ovarian, 50.5%; with IGROV1 ovarian, 50.1%; with OVCAR-3 ovarian, 50.9%; in the assay with HS 578T breast, 70.6%; in the assay with NCI/ADR-RES ovarian, 18.8%.

Turning to `COc1cc(C2CC(c3ccc(Nc4ccnc5cc(Cl)ccc45)cc3)=NN2c2ccccc2)cc(OC)c1OC` (configuration not stated), the growth in the assay on SN12C renal was 76.3%; in the assay on UO-31 renal, 57.8%; in the assay on TK-10 renal, 89.8%; in the assay on ACHN renal, 77.1%; with CAKI-1 renal it was 48.2%; in the assay with A498 renal, 61%. Also, the growth in the assay on CCRF-CEM leukemia was 47.5%; in the assay with MOLT-4 leukemia it was 62.3%; in the assay on SR leukemia, 24.8%; in the assay on RPMI-8226 leukemia, 49.7%; in the assay on OVCAR-8 ovarian, 81.2%; in the assay with OVCAR-5 ovarian, 86.4%. The growth in the assay on OVCAR-4 ovarian was 123%; in the assay with SK-OV-3 ovarian it was 90.3%; in the assay with IGROV1 ovarian, 106%; with OVCAR-3 ovarian it was 86.7%; with HS 578T breast, 72.4%.

As to `COc1ccc(-c2nsc3c2NC(=O)CC3c2cccc(F)c2)cc1` (configuration not stated), the growth with SN12C renal is 55.7%; with UO-31 renal, 70.5%; with TK-10 renal, 51.6%; in the assay with ACHN renal, 66.2%; in the assay with CAKI-1 renal, 38.5%; in the assay on A498 renal, 28.7%. In addition, the growth is 49.5% in the assay on CCRF-CEM leukemia; 41.6% with MOLT-4 leukemia; 15.4% in the assay on SR leukemia; 47.1% with RPMI-8226 leukemia; 60.4% with OVCAR-8 ovarian; 57% in the assay on OVCAR-5 ovarian. Moreover, the growth in the assay on OVCAR-4 ovarian was 92.1%; in the assay on SK-OV-3 ovarian, 58.9%; in the assay on IGROV1 ovarian it was 57.2%; in the assay with OVCAR-3 ovarian it was 9.37% (active); in the assay with HS 578T breast, 79.1%; in the assay on NCI/ADR-RES ovarian it was 22.8%.

For `CC(=O)c1c(C)nc(-c2cc(C)cc(Cl)c2)nc1-c1cccc(Oc2ccccc2)c1`, the growth in the assay with SN12C renal is 80.1%; with UO-31 renal, 85.2%; with TK-10 renal, 93.6%; in the assay with ACHN renal it was 99.6%; with CAKI-1 renal, 68.2%; in the assay on A498 renal it was 41.3%. The growth is 32.5% with CCRF-CEM leukemia; 27.9% in the assay with MOLT-4 leukemia; 10.1% in the assay on SR leukemia; 46.4% with RPMI-8226 leukemia; 91.8% with OVCAR-8 ovarian; 107% in the assay with OVCAR-5 ovarian. For the same compound, the growth with OVCAR-4 ovarian is 85.1%; in the assay with SK-OV-3 ovarian, 84%; in the assay on IGROV1 ovarian, 77.7%; with OVCAR-3 ovarian it was 38.6%; with HS 578T breast, 59.8%; with NCI/ADR-RES ovarian, 25.1%.

Regarding `Cc1nc2ccc(Nc3nc(Cl)nc(N4CCOCC4)n3)cc2n1Cc1ccccc1`, the growth was 78.2% in the assay with SN12C renal; 73.8% with UO-31 renal; 44.7% in the assay on TK-10 renal; 79.4% with ACHN renal; 104% in the assay with CAKI-1 renal; 91.7% in the assay on A498 renal. In addition, the growth was 45.7% in the assay on CCRF-CEM leukemia; 25.8% with MOLT-4 leukemia; 18.5% in the assay on SR leukemia; 74.4% in the assay with RPMI-8226 leukemia; 44% in the assay with OVCAR-8 ovarian; 104% in the assay with OVCAR-5 ovarian. Further, the growth is 126% in the assay with OVCAR-4 ovarian; 93.7% with SK-OV-3 ovarian; -1.16% (active) in the assay with IGROV1 ovarian; 98.4% in the assay with OVCAR-3 ovarian; 81.4% in the assay on HS 578T breast.
